IL1B secr inh = inflammasome signaling inhibition, IL-1 beta readout; THP-1 LPS/ATP IL-1B secretion, AlphaLISA, 16 h; stronger effect = lower value; activity change, % at 57.5 µM; actives 4.7% (n = 360,000); in the data active means activity change below about -50%; inconclusive means mostly about -30% to -49%
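Secreted IL-1B measured by AlphaLISA bead assay after 16 h compound exposure of THP-1 cells; compounds (final up to 57.5 uM) added 1 h before LPS (250 ng/mL) and ATP (1.25 mM) stimulation; lower signal means less secretion.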
HT1080-NT tox = kills 2HG-producing HT-1080-NT fibrosarcoma cells. HT-1080-NT fibrosarcoma viability, CellTiter-Glo ATP luminescence, 48 h. Potency, µM (highest dose often 46.1 µM), for inactives: at the highest dose activity, negative = less viability, actives largely listed as cytotoxic. actives 1.6% (n = 360,000). AID 686970;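 further: NT is the 2HG producing partner of a matched IDH1 knockdown line; potency means the concentration at half of the fitted maximal effect; 0% = DMSO-treated cells and -100% = media-only wells without cells; nearly all actives have a fitted effect of over 55% in size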
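Fibrosarcoma NT cells, 750 per well in 5% FBS RPMI, were exposed to compound for 48 hours. Viability: CellTiter-Glo luminescence.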
HT1080 IDH1KD tx = HT-1080 IDH1 knockdown cell toxicity (counter line); HT-1080 IDH1 knockdown viability, ATP luminescence, 48 h; Potency, µM (highest dose often 46.1 µM), for inactives: at the top dose activity, negative = toxicity, usual class: cytotoxic; actives 2% (n = 360,000);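 further: potency means the concentration at half of the fitted maximal effect; 0% = DMSO wells and -100% = cell-free medium wells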
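HT-1080-IDH1KD cells (IDH1 knocked down), 750/well in RPMI with 5% FBS, treated with compound 48 h at 37 degrees C. Viability by CellTiter-Glo luminescence, normalised to DMSO and no-cell wells; concentration-response curves classed.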
ALOX12 inh = ALOX12 (human) lipoxygenase inhibition; P18054; purified 12hLO, xylenol orange hydroperoxide absorbance; Potency, µM (highest dose often 108 µM), for inactives: at the top dose activity change, negative = inhibition, hits mostly inhibitors; actives 1.1% (n = 580,000); AID 1671190; further: potency means the concentration at half of the fitted maximal effect
Target sequence (P18054 whole entry, looked up): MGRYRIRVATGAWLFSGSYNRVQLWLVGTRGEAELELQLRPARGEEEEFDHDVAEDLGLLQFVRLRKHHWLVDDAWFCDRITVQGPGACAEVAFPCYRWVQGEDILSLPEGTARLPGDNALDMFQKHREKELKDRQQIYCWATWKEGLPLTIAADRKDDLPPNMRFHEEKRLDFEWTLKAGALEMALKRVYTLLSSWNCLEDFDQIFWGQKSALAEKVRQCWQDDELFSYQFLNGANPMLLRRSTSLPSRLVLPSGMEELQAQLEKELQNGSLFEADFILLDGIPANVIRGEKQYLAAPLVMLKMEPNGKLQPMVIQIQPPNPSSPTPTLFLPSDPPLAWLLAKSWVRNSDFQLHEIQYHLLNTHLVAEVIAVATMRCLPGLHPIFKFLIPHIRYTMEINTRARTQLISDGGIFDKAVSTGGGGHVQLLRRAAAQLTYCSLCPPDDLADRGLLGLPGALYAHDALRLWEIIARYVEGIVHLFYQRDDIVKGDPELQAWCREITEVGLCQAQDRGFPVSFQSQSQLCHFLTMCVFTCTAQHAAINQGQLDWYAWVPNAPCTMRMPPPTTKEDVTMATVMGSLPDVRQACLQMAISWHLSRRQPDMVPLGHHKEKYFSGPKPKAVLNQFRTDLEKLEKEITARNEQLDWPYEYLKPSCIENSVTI
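Purified human 12hLO (150 nM final) in 25 mM Hepes, 0.01% Triton X-100, pH 7.0 was preincubated 15 min at room temperature with compound. Then 40 uM arachidonic acid was added, 30 min. Hydroperoxide was read by Fe-XO absorbance ratio 573/405 nm.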
DT40 TDP1 CPT = DT40-hTDP1 cell growth loss with CPT; actives 12% (n = 420,000); Potency, µM (series often up to 46.2 µM), for the others: top-dose activity change, negative = growth inhibition, hits mostly inhibitors; chicken DT40 Tdp1-/-;hTDP1 cells + 20 nM CPT, ATP luminescence, 48 h; further: potency means the concentration at half of the fitted maximal effect; nearly all actives have a fitted effect of over 55% in size
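Chicken DT40 Tdp1-/- cells stably complemented with human TDP1 were seeded at 400 cells/well in medium containing 20 nM camptothecin, exposed to pin-transferred compounds, and grown at 37 °C for at least 48 hr. Viability was read as ATP luminescence.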
TDP1 cell noCPT = qHTS for Inhibitors of human tyrosyl-DNA phosphodiesterase 1 (TDP1): qHTS in cells in absence of CPT. Potency, µM (titrated, usually from 46.2 µM), for the others: at the highest dose activity change, negative = growth inhibition, usual class: inhibitors. DT40 Tdp1-/- hTDP1 cells, no CPT, ATP luminescence, 48 h. actives 15% (n = 420,000); further: potency means the concentration at half of the fitted maximal effect; nearly all actives have a fitted effect of over 55% in size
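Readout: luminescence from CellTiter-Glo after 30 min in the dark at RT. Cells: DT40 Tdp1-/- with stable hTDP1, 400/well. Exposure: compounds alone, ≥48 hr, 37 °C.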
Numbers without * were called inactive; ? = inconclusive; · = no result shown; ! = not confirmed by another sample; [ ] = dose if it differs, or a comment. Shown is part of a subset that was picked to be rich in hits. Unless noted, the call rests on the fitted dose curve; in most records, active means well fitted curve in the direction sought with a large enough effect; inconclusive means small, poorly fitted or top-dose-only effect, or another doubt; inactive means no such curve, though single readings can be large; an effect the other way counts as inactive or inconclusive. Unless noted, on the % scale 0 is the no-effect control and ±100 the full control effect.

SMILES	IL1B secr inh	HT1080-NT tox	HT1080 IDH1KD tx	ALOX12 inh	DT40 TDP1 CPT	TDP1 cell noCPT
COc1cc([C@@H]2c3cc4c(cc3[C@@H](O)[C@H]3COC(=O)[C@H]23)OCO4)cc(OC)c1O[Si](C)(C)C(C)(C)C	-87.9*	?	?	-2.7%	13µM*	14.6µM*
COc1cc2ccccc2cc1C(=O)NC1CCC(C)CC1 (stereo not drawn)	-51.1*	2.4%	8.3%	0.0%	?	-61.6%
CCc1c(C)nc(SCC(=O)Nc2oncc2-c2ccccc2)[nH]c1=O	·	·	·	-7.8%	·	·
C=C[C@@H](C1=CC(=O)C(OC)=C(OC)C1=O)c1ccccc1	·	·	·	?	1.16µM*	0.731µM*
Cc1ccc(C(=O)C2CCCCC2)cc1	·	·	·	-5.8%	·	·
Cc1cc(C(=O)N[C@@H]2CN(Cc3ccccn3)C[C@H]2CN(C)C)n[nH]1	·	·	·	132.9%	·	·
O=C(CCCc1nc2ccccc2[nH]1)N1CCc2c(nc3cc(-c4ccccc4)[nH]n3c2=O)C1	·	·	·	30.5%	·	·
CCN(CC)C(=O)CC(C#N)(CC(=O)N(CC)CC)c1nc2ccccc2s1	·	·	·	4.6%	·	·
Cc1ccc(-c2c(C#N)c(N)nc3c2CCCCC3)o1	15.6	1.9%	1.8%	?	?	-14.9%
COc1cc(-c2nc(C(=O)NC3CCN(Cc4ccccc4)CC3)cc3c2[nH]c2ccccc23)cc(OC)c1OC	-11.8	?	?	·	11.6µM*	13µM*
COc1cccc(C2CC(=O)Nc3nc(N)sc32)c1OCc1ccc(F)cc1 (stereo not drawn)	·	·	·	2µM*	·	·
Cc1ncc2c(c1CNS(=O)(=O)N(C)C)CCN(C(=O)c1cccc(N3CCCC3=O)c1)C2	·	·	·	16.2%	·	·
COCCn1nc2n(c1=O)CCN(C(=O)c1ncccc1C)CC2	·	·	·	24.1%	·	·
COc1ccc(OC)c(S(=O)(=O)NCCS(=O)(=O)N2CCN(c3ccccc3)CC2)c1	1.0	-3.1%	-0.4%	-0.6%	20.6µM*!	16.4µM*!
O=C(Cc1coc2cc(O)ccc12)N1CCN(S(=O)(=O)c2ccc(Br)cc2)CC1	?	-1.2%	3.2%	166.0%	?	23.1µM*
Cc1cccc(Oc2coc3cc(OC(C)C(=O)OCCC(C)C)ccc3c2=O)c1 (stereo not drawn)	·	·	·	4.8%	·	·
CC(C)(C)OC(=O)N1CCC(c2c(C(=O)N3CCC(c4ccccc4)C3)cnn2-c2cccc(Cl)c2)CC1 (stereo not drawn)	·	·	·	-18.7%	18.4µM*	14.6µM*
COc1ccc(NC(=O)C2(C)CCN2Cc2csc3ccccc23)cc1OC (stereo not drawn)	-15.1	-22.8%	?	-4.3%	14.6µM*	14.6µM*
O=C(N/N=C/c1ccccn1)c1ccncc1	-2.0	-2.4%	-6.8%	5.3%	1.6%	10.6%
COc1ccc(C(=O)Cn2nc(CNc3ccc(Br)cc3)[n+]3c2CCCCC3)cc1	-80.3*	?	?	-8.2%	3.66µM*	2.59µM*
COc1ccc(-n2nc(C(=O)NCC(=O)NCCC3=CCCCC3)c3ccccc3c2=O)cc1OC	-18.6	-16.4%	-4.8%	-15.8%	-22.4%	18.4µM*
O=C1OC(Nc2nc(-c3ccc(F)cc3)cs2)c2ccccc21 (stereo not drawn)	-92.1*	?	23.1µM*	-0.2%	14.6µM*	23.1µM*
O=c1[nH]nc(-c2ccc(N3CCCCC3)c([N+](=O)[O-])c2)c2ccccc12	·	·	·	-2.5%	·	·
Cc1csc(N=Nc2ccc(N(C)C)cc2)[n+]1[O-]	-79.7*	?	?	98.6%	10.3µM*	9.2µM*
COc1cccc(/C(O)=C/c2nc3ccc(C(=O)NCCc4cccc(C)c4)cc3[nH]c2=O)c1	0.0	?	?	-21.0%	-87.2%	-87.8%
SMILES	IL1B secr inh	HT1080-NT tox	HT1080 IDH1KD tx	ALOX12 inh	DT40 TDP1 CPT	TDP1 cell noCPT
CC(C)NCC(O)COC1CCC(C(C)(C)C)CC1 (stereo not drawn)	-11.8	-29.7%	?	-7.5%	?	?
COc1ccccc1N1CCN(CC(=O)Nc2ccccc2C(=O)NCCc2ccccc2)CC1	14.1	2.4%[9.24 µM]	0.5%	-2.3%	14.6µM*	16.4µM*
O=C(CCc1ncc(-c2c(F)cccc2F)o1)N1CCN(c2ccc(F)cc2)CC1	·	·	·	5.7%	·	·
CCc1cccc(N2C(=O)CSC23C(=O)N(Cc2ccccc2F)c2ccccc23)c1 (stereo not drawn)	·	·	·	-20.7%	·	·
Cc1nc2cc(-c3cccc(F)c3)nn2c(C)c1CCC(=O)N1CCN(c2ccccn2)CC1	4.0	0.3%	20.8%	4.1%	-3.6%	-20.8%
CCN(CC)CCCNC(=O)CSc1nc2nc(C)c(Cc3c(F)cccc3Cl)c(C)n2n1	·	·	·	-5.8%	?	6.51µM*
COc1ccc(CNC(=O)CSc2cccc3cccnc23)cc1	5.6	8.2%	4.7%	28.1%	-4.0%	-4.1%
COc1cc(OC)c(NC(=O)CCn2cnc3onc(-c4ccc(F)cc4)c3c2=O)cc1Cl	·	·	·	-13.1%	11.6µM*	2.06µM*
Cc1ccc(C(=O)N2CCN(c3ccc(C(F)(F)F)cn3)CC2)cc1	0.0	1.3%	-2.7%	1.8%	-28.5%	?
Cc1csc2nc(-c3ccc(NS(=O)(=O)c4cccs4)cc3)cn12	·	·	·	-11.3%	·	·
CCC1=C[C@@H]2CN(C1)Cc1c([nH]c3ccccc13)[C@@](C(=O)OC)(c1cc3c(cc1OC)N(C)[C@H]1[C@@](O)(C(=O)OC)[C@H](OC(C)=O)[C@]4(CC)C=CCN5CC[C@]31[C@@H]54)C2	·	·	·	·	0.0596µM*	0.0531µM*
COc1ccc(-c2cc(C(=O)NC3CCCC3)c3ccccc3n2)cc1OC	20.4	-3.9%	-8.9%	-16.3%	?	14.6µM*
CC/C(O)=C1\C(=O)CC(c2ccccc2)CC1=NC(C)C (stereo not drawn)	1.6	19.0%	18.8%	32.4%	-21.8%	-28.9%
COc1ccccc1Nc1ncnc2c1cnn2-c1cccc(Cl)c1	·	·	·	3.3%	·	·
